Screening data as filed in PubChem.
An excerpt weighted towards active compounds, which were near 4.8% of everything screened.
hcDAF-12 act = activators of H. contortus DAF-12 nuclear receptor; 370,000 tested, 1.4% active; AID 652067; activation, % at 6.8 µM; HEK293 hcDAF-12 lit1-tk-luc reporter, luminescence; 0% DMSO, 100% Δ7-dafachronic acid;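 active means activation above the mean of all tested compounds plus 3 SD, cut at about 5.5% in these data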;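 further: 100% = response to 3 µM Δ7-dafachronic acid high control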
SMARCA2 act = increases SMARCA2 function in MMTV reporter cells; 370,000 tested, 1% active; activation, % at 9.1 µM; AID 652017; MG213 cells, MMTV-luciferase reporter, dexamethasone, overnight; in the data active means activation above about 7.8%;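 further: 0% = vehicle wells and 100% = reference activator wells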
DAX1 inh-1 = NR0B1 (DAX1) inhibition; HEK293 Gal4-DAX1 luciferase reporter, luminescence; inhibition, % at 6.75 µM; 340,000 tested, 0.99% active; AID 504766;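 active means inhibition above the mean over all tested compounds plus 3 SD, cut at about 4.2% in these data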;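 further: 0% = DAX1-transfected cells with DMSO and 100% = empty-vector control cells with DMSO; inhibition shows as a rise in luminescence from relieved DAX1 repression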
Target sequence (P51843 207-470 limits assumed): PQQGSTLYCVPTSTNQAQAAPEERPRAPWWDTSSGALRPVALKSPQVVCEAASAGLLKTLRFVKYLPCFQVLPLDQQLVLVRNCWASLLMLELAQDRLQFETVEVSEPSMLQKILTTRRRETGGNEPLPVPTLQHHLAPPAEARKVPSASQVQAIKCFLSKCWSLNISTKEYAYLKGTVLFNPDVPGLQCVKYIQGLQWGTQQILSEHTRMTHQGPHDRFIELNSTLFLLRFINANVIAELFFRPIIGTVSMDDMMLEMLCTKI
ssDAF12 agonist = S. stercoralis DAF-12 activation, primary screen | HEK293 ssDAF-12/GRIP1 lit1-tk-luc reporter, luminescence; % of 3 µM dafachronic acid response | activation, % at 6.8 µM | 370,000 tested, 1% active;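 active means activation above the mean over all tested compounds plus 3 SD, cut at about 0.9% in these data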;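 further: 0% = DMSO-only wells and 100% = 3 µM delta7-dafachronic acid wells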
DAX1 inh-2 = DAX1 (NR0B1) inhibition, primary screen. inhibition, % at 6.8 µM. HEK293T StAR-luciferase reporter, SF-1/DAX-1 repression relief. AID 652010. 370,000 tested, 1.1% active;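 active means inhibition above the mean over all tested compounds plus 3 SD, cut at about 3.6% in these data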;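 further: 0% = DAX-1 cells with DMSO and 100% = cells lacking DAX-1 with DMSO; higher inhibition means more luminescence from relief of DAX-1 repression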
hgDAF-12 ag = activates the H. glycines DAF-12 receptor ligand-binding domain; HEK293 GAL4-hgDAF12 UAS-luciferase reporter, agonist luminescence; normalized to butyrate control; activation, % at 6.8 µM; 370,000 tested, 1.8% active; AID 687014;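 active means activation above a cutoff set at the mean of all screened compounds plus 3 SD, cut at about 10% in these data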;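 further: 0% = DMSO wells and 100% = sodium butyrate wells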
Active calls of the source: *; . = no result shown.

SMILES | hcDAF-12 act | SMARCA2 act | DAX1 inh-1 | ssDAF12 agonist | DAX1 inh-2 | hgDAF-12 ag
Cc1ccc(N/C=C/C(=O)c2ccco2)c(O)c1 | -0.6 | 0.5 | 6.1* | -1.5 | 0.7 | -0.3
Cc1c(C(=O)Nc2nc3ccccc3[nH]2)cccc1[N+](=O)[O-] | 5.3 | 5.1 | 1.6 | 1.5* | 1.6 | 7.8
CN1CCc2c(sc(NC(=O)c3ccc([N+](=O)[O-])o3)c2C(N)=O)C1 | -2.8 | -0.2 | -1.4 | -1.0 | -7.1 | -7.0
CCCC(=O)Nc1ccc(N2CCN(C(=O)c3cc4ccccc4o3)CC2)cc1 | -3.8 | -5.2 | -1.9 | -0.9 | -0.4 | 1.1
CCOC(=O)C1CCN(C(=O)c2cc3c(=O)n4ccccc4nc3s2)CC1 | 6.4* | 1.4 | 0.4 | -0.8 | 2.1 | 5.5
Nc1c(Cl)ncnc1N/N=C/c1ccnc2ccccc12 | -0.2 | 3.1 | -0.9 | -1.4 | 0.1 | 7.8
COC(=O)C(Cc1c[nH]c2ccccc12)NC(=O)c1ccccc1Br (centres undefined) | 2.8 | 0.3 | 0.9 | 1.1* | 0.1 | 3.0
Cc1ccc(S(=O)(=O)Nc2nc3ccccc3nc2NCC2CCCO2)cc1C (centres undefined) | -2.3 | -1.2 | 4.5* | -1.8 | 0.1 | 0.2
O=C1N(c2ccccc2)C2CS(=O)(=O)CC2N1c1ccc(Cl)c(Cl)c1 (centres undefined) | -1.1 | -1.6 | -1.0 | -1.6 | 0.2 | 0.3
COc1ccc(NC(=O)CCCn2c(=O)oc3ccccc32)cc1Cl | 6.4* | 7.8* | 3.0 | 0.8 | 0.7 | 7.1
Cc1cnc(C(=O)OCC(=O)c2cccc3ccccc23)cn1 | 0.6 | -1.1 | 1.0 | -0.5 | 0.7 | -1.0
O=C(N/N=C/c1ccc(Br)s1)Nc1ccccc1 | 2.7 | 0.5 | -0.3 | -0.8 | 1.3 | 11.2*
N/C(=N\OC(=O)c1ccc(F)cc1)c1ccccc1 | 1.9 | 7.4 | 0.8 | -0.9 | 0.9 | 3.7
C[n+]1c(/C=C/c2ccc3c(c2)OCO3)ccc2ccccc21 | -1.6 | -3.1 | 6.0* | -2.8 | -0.9 | -5.6
Cc1ccc(/C=C/C(=O)NC2=NCCS2)cc1 | 8.0* | 4.0 | -2.1 | 1.4* | 6.4* | 17.2*
COc1ccc(CCCC(=O)NCCc2ccccc2)cc1 | -2.7 | -1.6 | -0.7 | -1.2 | 0.2 | 0.0
CCOC(=O)C1CCCN(CC(=O)c2c[nH]c3ccc(C)cc23)C1 (centres undefined) | 1.8 | -5.2 | . | 1.3* | -0.2 | 1.5
CCSc1nnc(NC(=O)CC(C)C)s1 | 1.2 | 4.3 | 6.4* | -2.0 | 0.7 | 1.6
Cc1ccc(-c2nc3ccccc3o2)cc1NC(=S)NC(=O)c1cccs1 | 0.8 | 7.5 | 2.2 | 0.1 | 0.4 | 11.1*
Cc1ccc(C(=O)N2CCCC(N3CCN(c4ccccc4F)CC3)C2)s1 (centres undefined) | -1.7 | 2.7 | -0.5 | -0.9 | -1.2 | -0.7
Oc1cccc(C=NCc2ccccc2)c1O | -0.8 | 2.4 | -1.2 | -1.0 | -0.6 | -0.7
O=C1C(=O)N(c2ccccc2)C(c2ccccc2[N+](=O)[O-])/C1=C(\O)c1ccccc1 (centres undefined) | 5.4 | -0.1 | -0.2 | 1.6* | -0.8 | 4.2
Cc1csc(NC(=O)CSc2nnc(-c3ccccc3)o2)n1 | 5.7* | 6.4 | 0.5 | 0.8 | 4.3* | 6.0
CCC(=O)Nc1ccc2oc(-c3ccccc3Br)nc2c1 | 1.8 | 0.5 | 3.9 | -0.3 | 3.1 | 11.0*
CC(C)CN(C(=O)C1CC1)C1CCS(=O)(=O)C1 (centres undefined) | 0.1 | 0.6 | 0.5 | -0.2 | -1.0 | 0.9
SMILES | hcDAF-12 act | SMARCA2 act | DAX1 inh-1 | ssDAF12 agonist | DAX1 inh-2 | hgDAF-12 ag
COc1cccc(-c2sc3ccc(OC)cc3c2-c2cnc(N3CCOCC3)nc2)c1 | -0.8 | 3.8 | . | -1.0 | 1.9 | 10.9*
CC(OC(=O)c1cnccn1)C(=O)Nc1nc(-c2cccc([N+](=O)[O-])c2)cs1 (centres undefined) | 1.1 | 4.2 | 0.5 | -0.7 | 3.1 | 4.6
O=C(NN1C(=O)C2C3C=CC(C4CC34)C2C1=O)c1ccccc1Cl (centres undefined) | -1.8 | 1.9 | 5.1* | -0.8 | 0.0 | 4.8
O=C(Nc1ccc2nc(-c3cccnc3)[nH]c2c1)c1ccco1 | -2.0 | -0.9 | -1.2 | -1.0 | 0.0 | 0.5
Cc1cc(C2=NNC(=NC3CCCCC3)SC2)c(C)n1-c1c(C)n(C)n(-c2ccccc2)c1=O | 0.6 | 1.5 | -0.3 | -1.7 | -0.7 | -1.4
Cc1cc2nc(-c3ccc(SCc4ccc(C(=O)O)cc4)nc3)[nH]c2cc1C | 0.3 | -1.0 | 2.2 | -0.6 | 2.0 | 12.1*
Nc1nn2c(C(F)(F)F)cc(=O)[nH]c2c1N=Nc1cccc(F)c1 | . | . | 3.0 | . | . | .
CCN(CC)c1c([N+](=O)[O-])c(=O)n(C)c2ccccc12 | -3.0 | -2.6 | -0.7 | -1.5 | 0.0 | -2.9
Cc1ccc(C2=NN(C(=O)CCCC(=O)O)C(c3ccco3)C2)cc1 (centres undefined) | 0.7 | 1.5 | 0.2 | 1.1* | -0.7 | 4.4
O=C(Cn1ccc([N+](=O)[O-])n1)N1CCCCC1 | -1.4 | 1.5 | 5.5* | -1.2 | -0.1 | -1.3
CCOc1ccc2nc(NC(=O)c3ccoc3C)sc2c1 | 6.2* | 3.1 | -2.6 | 0.4 | 2.5 | 11.0*
COc1ccc(CNC(=O)CSc2nnc3c(n2)[nH]c2ccc(OC)cc23)cc1 | 1.2 | -2.1 | 0.3 | -0.7 | 0.1 | 0.5
O=C(CSc1ccc2nnc(-c3ccccc3)n2n1)NCC1CCCO1 (centres undefined) | -1.9 | 2.9 | 1.4 | -1.1 | 1.0 | -0.2
CN(C)S(=O)(=O)c1ccc(C(=O)Nc2nc3ccccc3[nH]2)cc1 | 1.3 | 4.9 | 6.7* | -1.4 | 2.7 | 7.9
O=C(Oc1cccc2ccccc12)c1ccncc1 | 0.0 | -2.2 | -0.2 | -0.1 | 0.8 | -1.2
COC(=O)c1ccc(NC(=S)Nc2ccccn2)cc1 | 1.9 | 7.1 | 2.8 | -0.1 | 1.6 | 11.8*
O=C(OCC(=O)c1ccc[nH]1)c1ccc(C(F)(F)F)cc1 | 1.4 | 2.1 | -0.1 | -0.8 | -0.1 | 3.5
O=C(c1ccco1)N1CCC(c2nc3c(nnn3Cc3c(Cl)cccc3Cl)c(=O)[nH]2)CC1 | -3.1 | 0.1 | 0.0 | -1.4 | -0.3 | 3.4
O=c1[nH]c(CSc2ccccn2)nc2c1oc1ccccc12 | 4.2 | 7.8* | -1.2 | -0.2 | 4.4* | 12.3*
COc1cc(C(=O)NCCCc2ccccc2)cc(OC)c1OC | 1.4 | -1.7 | 0.5 | -0.8 | 0.0 | -0.6
O=C(N/N=C/c1c[nH]c2ccccc12)c1ccccc1 | 2.3 | -1.5 | 6.1* | 0.0 | 0.3 | 5.3
O=C(COC(=O)c1cccc(S(=O)(=O)N2CCOCC2)c1)Nc1nc(-c2ccccc2Cl)cs1 | 1.3 | -1.0 | -0.1 | -1.1 | 0.3 | 8.3
COc1cc2c(cc1OC)-c1cc(Nc3ccccc3)nc(=O)n1CC2 | -4.0 | 4.4 | -1.8 | -2.2 | -0.3 | -4.2
